Compound activity (PubChem BioAssay)
Sampled rows, rich in hits. Any-hit rate of the full collection: about 19%.
IL1B secr inh – qHTS for Inhibitors of Inflammasome Signaling: IL-1-beta AlphaLISA Primary Screen | THP-1 LPS/ATP IL-1B secretion, AlphaLISA, 16 h; active compounds read low | activity change, % at 57.5 µM | 360,000 tested, 4.7% active; in the data active = activity change below about -50%; inconclusive = mostly about -30% to -49%
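Secreted IL-1B measured by AlphaLISA bead assay after 16 h compound exposure of THP-1 cells; compounds (final up to 57.5 uM) added 1 h before LPS (250 ng/mL) and ATP (1.25 mM) stimulation; lower signal means less secretion.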
TDP1 cell CPT – qHTS for Inhibitors of human tyrosyl-DNA phosphodiesterase 1 (TDP1): qHTS in cells in presence of CPT. chicken DT40 Tdp1-/-;hTDP1 cells + 20 nM CPT, ATP luminescence, 48 h. Potency, µM (top dose mostly 46.2 µM), hits mostly inhibitors. 420,000 tested, 12% active. AID 686979, 2013; also: nearly all actives have a fitted effect of over 55% in size
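Chicken DT40 Tdp1-/- cells complemented with human TDP1, 400 cells/well, exposed to compounds plus 20 nM camptothecin for at least 48 h at 37 C; viability read as ATP content by CellTiter-Glo luminescence.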
DT40 TDP1 no CPT – qHTS for Inhibitors of human tyrosyl-DNA phosphodiesterase 1 (TDP1): qHTS in cells in absence of CPT. DT40 Tdp1-/- hTDP1 cells, no CPT, ATP luminescence, 48 h. Potency, µM (series often up to 46.2 µM), most hits filed as inhibitors. 420,000 tested, 15% active; also: nearly all actives have a fitted effect of over 55% in size
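Stably hTDP1-transfected Tdp1-null chicken DT40 cells were treated with library compounds minus camptothecin and grown for at least 48 hr at 37 °C, after which cellular ATP was quantified by luminescence.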
uPA surface inh – qHTS for Inhibitors of Cell Surface uPA Generation; 330,000 tested, 0.31% active; Potency, µM (doses to about 38.3 µM), most hits filed as inhibitors; cell surface uPA generation assay, qHTS; AID 540303, 2011; active = well fitted inhibition curve with a large enough effect; inconclusive = small, poorly fitted or top-dose-only effect; inactive = no such curve, though single readings can be large or run the other way; tested in mouse RAW 264.7 cells; also: nearly all actives have a fitted effect of over 55% in size
HT1080NT lethal – qHTS for induction of synthetic lethality in tumor cells producing 2HG: qHTS for the HT-1080-NT fibrosarcoma cell line; 360,000 tested, 1.6% active; HT-1080-NT fibrosarcoma viability, CellTiter-Glo ATP luminescence, 48 h; Potency, µM (series often up to 46.1 µM), most hits filed as cytotoxic;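 also: NT is the 2HG producing partner of a matched IDH1 knockdown line; nearly all actives have a fitted effect of over 55% in size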
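A 48-hour cytotoxicity screen used HT-1080-NT cells plated 2 hours before compound delivery. ATP-based CellTiter-Glo luminescence measured viability, normalized to DMSO and no-cell controls.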
HT1080 IDH1KD tx – qHTS for induction of synthetic lethality in tumor cells producing 2HG: qHTS for the HT-1080-IDH1KD cell line; AID 686971, 2013; HT-1080 IDH1 knockdown viability, ATP luminescence, 48 h; Potency, µM (highest dose often 46.1 µM), hits mostly cytotoxic; 360,000 tested, 2% active
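In this qHTS, HT-1080 cells depleted of IDH1 are exposed for 48 h at 37 °C to compound titrations. Toxicity is scored from CellTiter-Glo luminescence, with DMSO as full viability and medium alone as none.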
Large screens that a line does not name were inactive. Unless noted, calls follow the shape of the dose curve; as a rule, active = well fitted curve in the direction sought with a large enough effect; inconclusive = small, poorly fitted or top-dose-only effect, or another doubt; inactive = no such curve, though single readings can be large; an effect the other way counts as inactive or inconclusive.

CN(c1nc(-c2ccc(Br)cc2)cs1)C1CCS(=O)(=O)C1 (configuration not stated)	IL1B secr inh -77, TDP1 cell CPT inconclusive, DT40 TDP1 no CPT inconclusive
CCN(Cc1ccccc1)S(=O)(=O)c1ccc(-c2coc(C)n2)cc1	TDP1 cell CPT 13µM, DT40 TDP1 no CPT 23µM (no result: IL1B secr inh, uPA surface inh, HT1080NT lethal, HT1080 IDH1KD tx)
COc1ccc(C(C)(NC(C)=O)c2nc(-c3cccc4cccnc34)cs2)cc1 (configuration not stated)	TDP1 cell CPT 20.6µM, DT40 TDP1 no CPT 23.1µM (no result: uPA surface inh)
CN(Cc1ccccc1F)c1cc2c(c3c1ccn3C)C1CCC2C1 (configuration not stated)	TDP1 cell CPT inconclusive, DT40 TDP1 no CPT 23.1µM (no result: uPA surface inh)
Cc1ccc(/C=N/NC(=O)CNC(=O)c2cccc([N+](=O)[O-])c2C)o1	none
O=C(c1n[nH]c2c1CCCC2)N1CCOc2ccc(C(O)C3CCCCC3)cc2C1 (configuration not stated)	none (no result: IL1B secr inh, uPA surface inh, HT1080NT lethal, HT1080 IDH1KD tx)
COc1ccc(CCNC(=O)CCn2cccc2)cc1OC	none
COc1ccccc1CNC(=O)Cc1c(C)c2c(cc(C)c3c(C)coc32)oc1=O	none (no result: IL1B secr inh, uPA surface inh, HT1080NT lethal, HT1080 IDH1KD tx)
CCc1ccc2[nH]c(=O)c(CN(CCCN3CCOCC3)C(=O)Nc3cccc(Cl)c3)cc2c1	IL1B secr inh -62, TDP1 cell CPT inconclusive, DT40 TDP1 no CPT 15µM, HT1080NT lethal inconclusive, HT1080 IDH1KD tx inconclusive
COCC(=O)Oc1cc(-c2ccc(C)cc2C)c(OC(=O)COC)c(-c2ccc(C)cc2C)c1	IL1B secr inh inconclusive, TDP1 cell CPT 10µM, DT40 TDP1 no CPT 9.2µM, HT1080 IDH1KD tx inconclusive (no result: uPA surface inh)
O=C(N/N=C/c1cccc(O)c1)c1cc(-c2ccc3c(c2)OCO3)n[nH]1	TDP1 cell CPT 20.6µM, DT40 TDP1 no CPT 20.6µM, HT1080NT lethal inconclusive, HT1080 IDH1KD tx inconclusive
CCCCNC(=O)c1cn(CC)c2ccc(S(=O)(=O)N3CCCCCC3)cc2c1=O	DT40 TDP1 no CPT inconclusive
CNc1nc(NCCOc2ccccc2Cl)c2sccc2n1	IL1B secr inh inconclusive, TDP1 cell CPT 9.2µM, DT40 TDP1 no CPT 9.2µM, HT1080NT lethal inconclusive (no result: uPA surface inh)
Nc1nc(N)c(N=O)c(Nc2ccc(Cl)c(Cl)c2)n1	TDP1 cell CPT 4.1µM, DT40 TDP1 no CPT 7.3µM, HT1080NT lethal inconclusive, HT1080 IDH1KD tx inconclusive (no result: uPA surface inh)
COc1cccc(CN(C)C(=O)C2CC(=O)N(c3ccc4c(c3)OCCO4)C2)c1 (configuration not stated)	TDP1 cell CPT inconclusive, DT40 TDP1 no CPT inconclusive
Cc1ccc(-c2cc3nc(-c4ccccc4)cc(NCCCO)n3n2)cc1	TDP1 cell CPT inconclusive, DT40 TDP1 no CPT inconclusive, HT1080NT lethal inconclusive, HT1080 IDH1KD tx inconclusive (no result: uPA surface inh)
Cc1ccc(C(=O)Nc2cccc(NC(=O)CN3CCCCC3)c2)cc1	TDP1 cell CPT inconclusive, DT40 TDP1 no CPT inconclusive
Cc1ccc(CN2C(=O)CSCC2(C)C(=O)Nc2c(C)cccc2C)cc1 (configuration not stated)	none (no result: uPA surface inh)
CCCCCCOc1ccc(C(=O)O)cc1	none
COc1ccc2[nH]c(=O)c(CN(CC3CCCO3)C(=O)Nc3ccccc3OC)cc2c1 (configuration not stated)	IL1B secr inh -61.7, TDP1 cell CPT 13µM, DT40 TDP1 no CPT 10.3µM, HT1080NT lethal inconclusive, HT1080 IDH1KD tx inconclusive
CCc1ccccc1NC(=O)C1CCCN(S(=O)(=O)c2ccc3[nH]c(=O)ccc3c2)C1 (configuration not stated)	none (no result: IL1B secr inh, uPA surface inh, HT1080NT lethal, HT1080 IDH1KD tx)
O=C(CN1C(=O)CCSc2ccc(S(=O)(=O)N3CCCC3)cc21)Nc1ccccc1	none
CCC(C(=O)NC(N)=O)c1ccccc1 (configuration not stated)	none (no result: IL1B secr inh, uPA surface inh, HT1080NT lethal, HT1080 IDH1KD tx)
CCCCNC(=O)c1ccc2nc(CC)c(N(CC)CCOC)n2c1	TDP1 cell CPT 26µM, DT40 TDP1 no CPT 21µM (no result: uPA surface inh)
Cc1ccc2[nH]c3c(c2c1)CN(C(=O)CN1CCCc2ccccc21)CC3	TDP1 cell CPT 23µM, DT40 TDP1 no CPT inconclusive, HT1080NT lethal inconclusive, HT1080 IDH1KD tx 23µM
